Molecules are shown by their SMILES. Results filed as inconclusive are left out. The source made the active and inactive calls.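 Rule for the calls, unless noted: active = percent response above a set limit, the screen-wide mean plus 3 SD (cut at about 130% in these data); inactive = the rest.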

These results are taken from PubChem BioAssay.

Test [1] in a line: yeast TOR pathway RPL19A-GFP modulators, primary screen, cell-based, S. cerevisiae, multiplex flow cytometry (AID 1862; in the data active = percent of DMSO control GFP below about 86%;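 note: lower values mimic rapamycin by blocking the RPL19A rise seen in DMSO cells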). As to conditions: S. cerevisiae RPL19A-GFP strain, flow cytometry fluorescence, 3 h; at 10 µM; stronger effect = lower value. Background: A flow cytometer gives signals particle by particle.
Test [2] in a line: modulators of MEP2-GFP levels in yeast, primary screen, S. cerevisiae, multiplex flow cytometry (AID 1867;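 active = GFP response, as percent of the DMSO control, above the screen-wide mean plus 3 SD, about 139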;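 note: median GFP channel fluorescence of barcode-gated MEP2-GFP cells measured by flow cytometry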). As to conditions: S. cerevisiae MEP2-GFP strain, 3 h, at 10 µM, stronger effect = higher value, 100% means same as DMSO wells.
A short description of test [3]: modulators of CIT2-GFP expression in yeast, primary screen, S. cerevisiae, GFP fusion, multiplex flow cytometry (AID 1870).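 Note: barcoded CIT2-GFP strain pooled with four other GFP strains with rapamycin as positive control; median GFP fluorescence per well over plate mean of DMSO wells so 100% = DMSO.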 Particulars: 3 h, at 10 µM, stronger effect = higher value.
Test [4] is described as follows: modulators of LAP4-GFP expression in yeast, primary screen, S. cerevisiae, multiplex flow cytometry (AID 1873;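 active = GFP signal, as percent of the solvent control, above the screen mean plus 3 SD, about 149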). As to conditions: 3 h, at 10 µM, stronger effect = higher value.
Test [5] can be described thus: modulators of AGP1-GFP expression in yeast TOR pathway, primary screen, cell-based, multiplex flow cytometry, S. cerevisiae (AID 1887;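 active = GFP signal above the screen-wide mean plus 3 SD, that is over about 124.5% of the solvent control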;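 note: AGP1-GFP fusion strain of S. cerevisiae within a five-strain barcoded multiplex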). As to conditions: 3 h, at 10 µM, stronger effect = higher value.
The nature of test [6]: inhibitors of CD8+ T cell-vesicle binding, pilot screen, LFA-1/ICAM-1 modulator project, MLPCN validation set, flow cytometry (AID 2523;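 active = response below a set limit, under 55% cells CD8-positive and vesicle-bound, and CD8 cells' 90th-percentile brightness under 279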;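 for vesicle binding response: mean PE anti-B7-1 fluorescence of CD8+ cells relative to row control; 100% = QL9-loaded vesicles with DMSO vehicle in the same plate row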). As to conditions: 2C mouse CD8+ T cells, at 7 µM, stronger effect = lower value; double positive events: measured here: CD8+/vesicle+ event percentage.
The target of test [7] is Integrin beta-1 (Homo sapiens) + Integrin alpha-4 (Homo sapiens) (UniProt P13612+P05556). Briefly: inhibition of HUTS-21 binding to VLA-4, pilot screen, VLA-4 allosteric modulator project, U937 cells, HUTS-21 mAb, flow cytometry, validation set (AID 2674;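 active = inhibition above 50%, about 3 SD of the validation set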;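 note: antibody binding induced by the VLA-4 ligand LDV present at three times its Kd; 0% = LDV ligand with antibody and no compound and 100% = antibody without LDV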). Particulars: HUTS-21 LIBS mAb binding, at 6.7 µM, stronger effect = higher value, binding induced by LDV ligand.
Chain of Integrin beta-1 (Homo sapiens) + Integrin alpha-4 (Homo sapiens) (P05556 whole entry, looked up): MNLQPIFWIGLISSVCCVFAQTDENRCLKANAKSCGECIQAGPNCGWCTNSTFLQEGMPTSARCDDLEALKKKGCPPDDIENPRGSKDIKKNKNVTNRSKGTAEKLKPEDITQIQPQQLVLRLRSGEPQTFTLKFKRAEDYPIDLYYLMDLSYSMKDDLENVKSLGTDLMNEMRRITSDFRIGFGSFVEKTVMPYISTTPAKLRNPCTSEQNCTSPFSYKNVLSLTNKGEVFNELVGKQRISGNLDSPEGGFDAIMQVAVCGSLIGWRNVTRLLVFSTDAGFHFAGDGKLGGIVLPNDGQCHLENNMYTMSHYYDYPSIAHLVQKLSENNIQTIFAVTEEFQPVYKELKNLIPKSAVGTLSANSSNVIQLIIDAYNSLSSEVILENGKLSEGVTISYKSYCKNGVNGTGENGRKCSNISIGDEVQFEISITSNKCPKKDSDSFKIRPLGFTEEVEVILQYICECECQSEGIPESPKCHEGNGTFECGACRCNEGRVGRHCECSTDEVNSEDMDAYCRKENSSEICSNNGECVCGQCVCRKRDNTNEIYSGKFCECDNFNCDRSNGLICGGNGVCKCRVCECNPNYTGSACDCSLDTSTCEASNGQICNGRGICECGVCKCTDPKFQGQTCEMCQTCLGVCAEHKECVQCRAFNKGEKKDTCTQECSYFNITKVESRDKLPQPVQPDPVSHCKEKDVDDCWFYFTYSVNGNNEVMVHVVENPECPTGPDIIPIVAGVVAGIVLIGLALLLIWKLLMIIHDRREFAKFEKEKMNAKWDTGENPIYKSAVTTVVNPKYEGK
Chain of Integrin beta-1 (Homo sapiens) + Integrin alpha-4 (Homo sapiens) (P13612 whole entry, looked up): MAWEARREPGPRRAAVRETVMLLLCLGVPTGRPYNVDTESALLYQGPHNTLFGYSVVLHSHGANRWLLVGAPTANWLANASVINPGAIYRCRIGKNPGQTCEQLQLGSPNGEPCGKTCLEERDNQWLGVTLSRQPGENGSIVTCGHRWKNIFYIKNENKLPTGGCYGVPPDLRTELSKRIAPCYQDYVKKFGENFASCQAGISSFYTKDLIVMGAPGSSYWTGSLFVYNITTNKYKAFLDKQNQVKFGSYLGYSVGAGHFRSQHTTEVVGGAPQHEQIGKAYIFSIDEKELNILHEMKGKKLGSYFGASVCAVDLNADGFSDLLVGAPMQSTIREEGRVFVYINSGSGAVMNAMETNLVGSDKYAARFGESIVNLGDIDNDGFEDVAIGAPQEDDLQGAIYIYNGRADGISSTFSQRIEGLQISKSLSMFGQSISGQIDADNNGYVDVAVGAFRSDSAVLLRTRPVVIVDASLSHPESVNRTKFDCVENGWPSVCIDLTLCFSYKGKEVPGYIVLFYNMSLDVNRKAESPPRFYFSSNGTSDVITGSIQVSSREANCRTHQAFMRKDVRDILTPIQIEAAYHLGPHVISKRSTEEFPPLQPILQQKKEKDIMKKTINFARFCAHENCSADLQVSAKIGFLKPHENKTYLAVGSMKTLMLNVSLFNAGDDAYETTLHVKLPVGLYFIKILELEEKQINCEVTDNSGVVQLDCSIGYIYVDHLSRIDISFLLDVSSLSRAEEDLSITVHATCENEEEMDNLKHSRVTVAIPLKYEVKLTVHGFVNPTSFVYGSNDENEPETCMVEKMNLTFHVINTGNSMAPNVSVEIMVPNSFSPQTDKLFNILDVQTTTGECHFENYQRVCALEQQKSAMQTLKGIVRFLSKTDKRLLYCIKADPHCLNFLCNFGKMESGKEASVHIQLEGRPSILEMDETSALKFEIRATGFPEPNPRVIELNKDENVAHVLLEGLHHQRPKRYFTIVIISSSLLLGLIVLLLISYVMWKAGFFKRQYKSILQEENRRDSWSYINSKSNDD
Test [8] in a line: superoxide lowering in aged yeast cells, pilot screen, validation compound set (AID 2706;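 active = superoxide response below 65% of plate, a cut near 3 SD across the whole screen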;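 note: yeast exposed to compound for one week at 30 degrees C before staining; 100% = mean of all compound wells on the same plate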). Particulars: S. cerevisiae aging, superoxide DHE fluorescence; at 10 µM; stronger effect = lower value.
The target in test [9] is Beta-adrenergic receptor kinase 1 (Homo sapiens) (UniProt P25098). Briefly: GRK2 binders displacing RNA aptamer, biochemical, validation, human GRK2, bead flow cytometry (AID 488806;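 active = aptamer binding inhibition above 30%, about 3 SD of noise from non-fluorescent compounds; inactive = inhibition at or below 30%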). Particulars: bead-bound GRK2, FAM-aptamer displacement, at 10 µM, stronger effect = higher value.
Chain of Beta-adrenergic receptor kinase 1 (Homo sapiens) (P25098 whole entry, looked up): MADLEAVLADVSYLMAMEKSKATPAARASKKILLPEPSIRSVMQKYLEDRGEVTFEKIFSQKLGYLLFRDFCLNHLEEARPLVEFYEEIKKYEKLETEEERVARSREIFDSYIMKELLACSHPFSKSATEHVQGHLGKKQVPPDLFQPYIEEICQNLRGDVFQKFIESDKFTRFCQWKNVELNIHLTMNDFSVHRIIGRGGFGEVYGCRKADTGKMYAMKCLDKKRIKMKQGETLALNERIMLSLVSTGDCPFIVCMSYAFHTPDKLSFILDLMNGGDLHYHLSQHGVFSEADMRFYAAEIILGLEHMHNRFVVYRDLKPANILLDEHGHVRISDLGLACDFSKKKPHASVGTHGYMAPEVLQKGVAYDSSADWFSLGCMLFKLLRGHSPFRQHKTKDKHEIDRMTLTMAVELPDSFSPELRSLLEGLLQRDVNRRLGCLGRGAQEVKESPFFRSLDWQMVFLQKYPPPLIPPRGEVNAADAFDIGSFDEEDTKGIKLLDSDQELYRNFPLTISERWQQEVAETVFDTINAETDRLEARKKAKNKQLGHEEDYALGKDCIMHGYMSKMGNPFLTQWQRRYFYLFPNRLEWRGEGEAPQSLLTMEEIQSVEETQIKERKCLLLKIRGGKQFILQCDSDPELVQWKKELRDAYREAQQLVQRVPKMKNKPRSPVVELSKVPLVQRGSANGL
Test [10] addresses Beta-2 adrenergic receptor (Homo sapiens) (UniProt P07550). Briefly: beta2AR agonists driving receptor internalization, pilot screen, cell-based, FAP fluorogen, flow cytometry, validation set (AID 504459;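 active = percent response above 42, roughly 3 SD of non-fluorescent test compounds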;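 note: agonist-driven loss of surface beta2AR via internalization measured by FAP dye flow cytometry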). Particulars: Am2.2-beta2AR cells, FAP surface receptor flow cytometry; at 10 µM; stronger effect = higher value.
The target in test [11] is AP-2 complex subunit beta (Homo sapiens) (UniProt P63010). Put plainly: inhibitors of arrestin peptide binding to AP2, pilot screen, biochemical, validation set, GST-AP2 beads, flow cytometry (AID 504541;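 active = inhibition above 54%, about 3 SD of non-fluorescent compounds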;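 note: AP2 carries R879A mutation and is captured from E. coli lysate; bead-bound FITC arrestin peptide fluorescence measuring arrestin peptide binding to AP2; 0% = DMSO wells and 100% = excess unlabeled arrestin peptide control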). As to conditions: FITC arrestin peptide, at 10 µM, stronger effect = higher value, AP2 beta2 appendage fragment, R879A mutant.
Chain of AP-2 complex subunit beta (Homo sapiens) (P63010 whole entry, looked up, the tested form may be a part, one chain of several): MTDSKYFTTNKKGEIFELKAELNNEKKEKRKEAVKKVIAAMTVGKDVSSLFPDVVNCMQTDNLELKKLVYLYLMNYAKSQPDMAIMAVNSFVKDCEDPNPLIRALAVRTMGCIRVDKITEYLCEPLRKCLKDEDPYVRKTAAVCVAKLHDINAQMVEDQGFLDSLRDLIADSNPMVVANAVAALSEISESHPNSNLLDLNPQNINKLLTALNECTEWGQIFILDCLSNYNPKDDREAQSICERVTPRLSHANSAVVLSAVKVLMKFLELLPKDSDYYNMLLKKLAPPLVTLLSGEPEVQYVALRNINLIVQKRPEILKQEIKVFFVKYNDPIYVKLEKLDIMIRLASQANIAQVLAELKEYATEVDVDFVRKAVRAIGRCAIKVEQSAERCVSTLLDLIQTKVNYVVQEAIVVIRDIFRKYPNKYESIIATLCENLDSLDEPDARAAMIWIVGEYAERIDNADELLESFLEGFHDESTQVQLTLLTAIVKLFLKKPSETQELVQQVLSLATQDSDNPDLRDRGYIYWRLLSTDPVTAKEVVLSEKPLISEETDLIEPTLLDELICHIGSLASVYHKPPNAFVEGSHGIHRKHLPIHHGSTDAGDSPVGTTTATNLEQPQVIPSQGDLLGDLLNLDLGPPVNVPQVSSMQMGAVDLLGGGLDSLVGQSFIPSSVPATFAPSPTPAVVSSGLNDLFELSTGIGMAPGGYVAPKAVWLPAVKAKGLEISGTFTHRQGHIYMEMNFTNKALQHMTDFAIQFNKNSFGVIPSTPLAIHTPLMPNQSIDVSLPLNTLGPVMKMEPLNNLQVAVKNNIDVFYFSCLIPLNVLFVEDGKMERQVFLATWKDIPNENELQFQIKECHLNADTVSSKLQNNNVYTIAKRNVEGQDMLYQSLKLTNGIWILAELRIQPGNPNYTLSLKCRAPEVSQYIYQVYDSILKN
Test [12] can be described thus: yeast V-ATPase proton transport modulators, S. cerevisiae, pHLuorin, HTS validation (AID 504600; in the data active = response above about 15%;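 note: plate controls were DMSO for no effect and reference compound for full effect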). As to conditions: S. cerevisiae pHLuorin cytosolic pH, at 10 µM, stronger effect = higher value.
Test [13] relates to anti-desmoglein-3 scFv antibody binding to human DSG3. Put plainly: inhibitors of anti-DSG3 scFv binding to DSG3, pilot screen, biochemical, validation compound set, bead-based, flow cytometry (AID 588368;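 active = binding below the plate cutoff, the plate median minus 3 SD, with a reading above zero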;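 note: signal is the median channel fluorescence of bead-bound GFP antibody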). As to conditions: Protein G beads, DSG3-Fc, scFv-GFP binding, at 10 µM, stronger effect = lower value.
Test [14] is described as follows: inhibitors of fungal efflux pumps CDR1, CDR2, MDR1, pilot screen, validation compound set, multiplex, phenotypic (AID 588506;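 active = efflux inhibition above 0.42, the validation set average plus 4 SD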;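 note: Nile Red retained in cells so higher fluorescence means more efflux inhibition; 0 = negative control wells and 1 = enniatin B 25 µM full block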). Particulars: S. cerevisiae pump-expressing triplex, Nile Red efflux flow cytometry; at 10 µM; stronger effect = higher value; the pumps come from Candida albicans.
Test [15] deals with ATP-binding cassette sub-family B member 6 (Homo sapiens) (UniProt Q9NP58). Briefly: ABCB6 transporter inhibitors, pilot screen, K562-ABCB6 cells, flow cytometry, validation set (AID 588550;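 active = inhibition above the screen-wide mean plus 3 SD, about 51%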;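 note: 0% = DMSO wells and 100% = benzethonium chloride 70 µM positive control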). Particulars: K562-ABCB6 porphyrin accumulation, 1 h, at 10 µM, stronger effect = higher value.
Chain of ATP-binding cassette sub-family B member 6 (Homo sapiens) (Q9NP58 whole entry, looked up): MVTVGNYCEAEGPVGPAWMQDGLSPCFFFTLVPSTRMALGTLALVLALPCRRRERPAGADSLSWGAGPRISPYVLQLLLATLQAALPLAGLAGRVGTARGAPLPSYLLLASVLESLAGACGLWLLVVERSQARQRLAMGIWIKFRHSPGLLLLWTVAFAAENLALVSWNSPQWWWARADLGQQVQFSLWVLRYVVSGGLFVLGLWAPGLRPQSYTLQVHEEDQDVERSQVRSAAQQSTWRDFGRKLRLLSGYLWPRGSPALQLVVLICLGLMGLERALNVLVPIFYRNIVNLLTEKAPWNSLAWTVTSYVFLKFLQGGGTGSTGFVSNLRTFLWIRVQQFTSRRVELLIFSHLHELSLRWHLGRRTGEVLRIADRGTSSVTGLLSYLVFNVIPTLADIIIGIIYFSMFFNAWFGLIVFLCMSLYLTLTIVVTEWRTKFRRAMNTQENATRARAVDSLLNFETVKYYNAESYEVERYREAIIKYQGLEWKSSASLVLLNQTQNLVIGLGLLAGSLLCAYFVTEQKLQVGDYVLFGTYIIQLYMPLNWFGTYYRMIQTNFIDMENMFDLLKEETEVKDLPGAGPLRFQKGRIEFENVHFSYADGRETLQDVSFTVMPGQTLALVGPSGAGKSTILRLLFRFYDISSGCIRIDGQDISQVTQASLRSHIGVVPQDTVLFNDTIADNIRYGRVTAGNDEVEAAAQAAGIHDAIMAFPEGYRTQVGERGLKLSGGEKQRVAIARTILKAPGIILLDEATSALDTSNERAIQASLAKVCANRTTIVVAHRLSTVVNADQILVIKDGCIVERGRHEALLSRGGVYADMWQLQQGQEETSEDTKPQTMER
Test [16] is described as follows: promoters of myeloid differentiation in arrested cells, primary screen, cell-based, GFP/MAC1 double positive, flow cytometry, validation set (AID 588685;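 active = differentiation response of at least 50%, scaled between solvent and reference control, from cells with both markers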;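 note: compound exposure lasts four days before antibody staining and flow analysis; 0% = DMSO wells and 100% = 5 µM fulvestrant positive control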). Particulars: ER-HoxA9 marrow cells, stronger effect = higher value, normalized: vehicle 0, fulvestrant 100.

Chain of Beta-2 adrenergic receptor (Homo sapiens) (P07550 whole entry, looked up): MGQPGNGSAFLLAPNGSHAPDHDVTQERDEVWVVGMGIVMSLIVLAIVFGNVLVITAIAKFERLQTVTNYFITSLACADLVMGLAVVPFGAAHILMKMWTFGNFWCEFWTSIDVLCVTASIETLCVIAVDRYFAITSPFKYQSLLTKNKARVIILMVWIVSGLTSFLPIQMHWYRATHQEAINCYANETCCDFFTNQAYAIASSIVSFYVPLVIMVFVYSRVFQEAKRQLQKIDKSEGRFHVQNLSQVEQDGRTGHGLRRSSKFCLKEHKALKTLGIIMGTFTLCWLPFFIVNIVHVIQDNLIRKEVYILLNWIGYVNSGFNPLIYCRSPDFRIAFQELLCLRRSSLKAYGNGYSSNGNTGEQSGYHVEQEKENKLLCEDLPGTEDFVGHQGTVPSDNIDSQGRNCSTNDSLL

A word on the inhibition: it is the relative decrease from the control value, in per cent. As to `CCOC(=O)C1C2C=CC3(CN(c4ccc(Cl)c(F)c4)C(=O)C13)O2` (stereo not drawn), the percent of DMSO control GFP in test [1] is 100% (inactive). Further, the GFP response vs DMSO is 99.3% (inactive) in test [2] and 96.6% (inactive) in [4]. Besides, the percent response of DMSO control in test [3] was 95.4% (inactive). The GFP response, % of DMSO in test [5] is 94.6% (inactive). The double positive events in test [6] came out at 58.3%. Further, the vesicle binding response in test [6] was 171% (inactive). Further, the inhibition in test [7] is -9.79% (inactive); in [11], 36.1% (inactive); in test [15] it was 2% (inactive). Moreover, the superoxide response (% of plate) in [8] was 105% (inactive). Also, the aptamer binding inhibition in test [9] was 1% (inactive). In addition, the response was 1.75% (inactive) in test [10] and -0.79% (inactive) in test [12]. For the same compound, the binding (% of control) in test [13] was 100% (inactive). Besides, in test [14], the efflux inhibition (fraction of control) is 0.33 (inactive). The differentiation response in [16] was 12% (inactive).

Consider `CCCNC(C)C(=O)Nc1ccccc1C` (stereo not drawn), for which, in test [1], the percent of DMSO control GFP is 100% (inactive). For the same compound, the GFP response vs DMSO was 101% (inactive) in test [2] and 92.6% (inactive) in [4]. The percent response of DMSO control in test [3] is 101% (inactive). In addition, in test [5], the GFP response, % of DMSO is 103% (inactive). In test [6], the double positive events was determined as 60.4%. The vesicle binding response in test [6] is 130% (inactive). Besides, the results for the inhibition in [7], in [11] and in test [15] were -15.8% (inactive), -0.33% (inactive) and -3% (inactive), respectively. For the same compound, the superoxide response (% of plate) in test [8] was 96.4% (inactive). Also, the aptamer binding inhibition in test [9] is 2% (inactive). Also, the response in test [10] is 2.61% (inactive); in [12], 4.59% (inactive). Further, the binding (% of control) in test [13] was 102% (inactive). In test [14], the efflux inhibition (fraction of control) was -0.16 (inactive). Besides, the differentiation response in test [16] was -7.5% (inactive).

As for `O=C1CCc2cc(OCCCCc3nnnn3C3CCCCC3)ccc2N1`, the percent of DMSO control GFP in test [1] was 92.4% (inactive). For the same compound, the GFP response vs DMSO in [2] was 136% (inactive); in test [4], 85.3% (inactive). The percent response of DMSO control in test [3] was 101% (inactive). In test [5], the GFP response, % of DMSO was 92.2% (inactive). Also, the double positive events in test [6] is 67%. The vesicle binding response in [6] was 194% (inactive). In addition, the figures for the inhibition in test [7], in test [11] and in test [15] were -5.18% (inactive), -4.26% (inactive) and 11% (inactive), respectively. The superoxide response (% of plate) in [8] is 102% (inactive). Moreover, in test [9], the aptamer binding inhibition was 6% (inactive). Also, the response in [10] was -6.49% (inactive); in test [12], -1.32% (inactive). Moreover, the binding (% of control) in test [13] is 96.9% (inactive). Besides, in test [14], the efflux inhibition (fraction of control) was -0.09 (inactive). In [16], the differentiation response was 8.19% (inactive).

Turning to `CCOc1ccc(N2C(=O)CC(NCCNc3ccc([N+](=O)[O-])cn3)C2=O)cc1` (stereo not drawn), in [1], the percent of DMSO control GFP was 103% (inactive). Moreover, the GFP response vs DMSO in [2] was 95.6% (inactive); in test [4], 98% (inactive). Moreover, the percent response of DMSO control in [3] is 106% (inactive). In addition, the GFP response, % of DMSO in [5] is 93% (inactive). Further, in [6], the double positive events is 53.2%. For the same compound, the vesicle binding response in test [6] is 145% (inactive). The inhibition was 15% (inactive) in [7], -8.05% (inactive) in [11] and 8% (inactive) in [15]. For the same compound, in [8], the superoxide response (% of plate) is 94.4% (inactive). In test [9], the aptamer binding inhibition is 0% (inactive). Further, the response is 1.65% (inactive) in [10] and 4.15% (inactive) in test [12]. Further, the binding (% of control) in [13] is 98.8% (inactive). Also, the efflux inhibition (fraction of control) in test [14] is 0.06 (inactive). Also, in test [16], the differentiation response is -4.57% (inactive).
